Experimental data from PubChem BioAssay (Tox21).
Where “and” joins values, the source holds several entries; their conditions need not be identical. Identical values can stand only once. Records with an inconclusive call do not appear. Where a call stands in place of a potency, no number is given. The source holds several records for some structures; these can differ, active in one and inactive in another. Calls of active or inactive are those of the source. Unless noted, calls come from the whole dose curve.

Assays:
[1] = Nuclear factor erythroid 2-related factor 2/antioxidant responsive element (Nrf2/ARE) small molecule agonists: qHTS cell viability counter screen in human keratinocytes (AID 1919968; active = well fitted curve in the direction sought with a large enough effect in the repeat runs; an effect the other way counts as inactive or inconclusive; note: nearly all actives have a fitted effect of over 55% in size; note: potency is the fitted concentration of half-maximal effect)
How it was run: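 Seed 1,500 KeratinoSens cells per well, then incubate 5 h at 37 C/5% CO2. Add compounds in DMSO and incubate 23 h. Add CellTiter-Fluor, wait 1 h and read fluorescence.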

[2] = target: Gonadotropin-releasing hormone receptor (Homo sapiens) (UniProt P30968); test: Human gonadotropin-releasing hormone receptor (GnRHR) small molecule agonists, calcium flux assay in GnRHR-HEK293 cells (AID 1920063); note: nearly all actives have a fitted effect of over 35% in size
Gonadotropin-releasing hormone receptor (Homo sapiens), sequence (P30968 whole entry, looked up): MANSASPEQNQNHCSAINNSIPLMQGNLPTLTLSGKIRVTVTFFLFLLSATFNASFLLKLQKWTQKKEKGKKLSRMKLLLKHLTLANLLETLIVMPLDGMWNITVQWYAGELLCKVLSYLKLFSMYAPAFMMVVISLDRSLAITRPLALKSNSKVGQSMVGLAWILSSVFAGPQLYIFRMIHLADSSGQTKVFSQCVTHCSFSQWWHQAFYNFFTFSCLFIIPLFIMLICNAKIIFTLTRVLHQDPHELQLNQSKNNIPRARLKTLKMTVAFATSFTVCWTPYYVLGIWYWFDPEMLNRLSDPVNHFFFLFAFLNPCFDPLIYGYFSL
How it was run: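 Cells: HEK293 stably expressing human GnRHR. Steps: overnight (18 h) culture, 1 h calcium dye loading at 37 C, compound addition, kinetic fluorescence read at 480/540 nm. Each compound tested at 15 concentrations in triplicate.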

[3] = target: KiSS-1 receptor (Homo sapiens) (UniProt Q969F8); test: Human kisspeptin (KISS1R) small molecule agonists, calcium flux assay in KISS1R-HEK293 cells (AID 1920064; active = well fitted curve in the direction sought with a large enough effect in the repeat runs; an effect the other way counts as inactive or inconclusive)
KiSS-1 receptor (Homo sapiens), sequence (Q969F8 whole entry, looked up): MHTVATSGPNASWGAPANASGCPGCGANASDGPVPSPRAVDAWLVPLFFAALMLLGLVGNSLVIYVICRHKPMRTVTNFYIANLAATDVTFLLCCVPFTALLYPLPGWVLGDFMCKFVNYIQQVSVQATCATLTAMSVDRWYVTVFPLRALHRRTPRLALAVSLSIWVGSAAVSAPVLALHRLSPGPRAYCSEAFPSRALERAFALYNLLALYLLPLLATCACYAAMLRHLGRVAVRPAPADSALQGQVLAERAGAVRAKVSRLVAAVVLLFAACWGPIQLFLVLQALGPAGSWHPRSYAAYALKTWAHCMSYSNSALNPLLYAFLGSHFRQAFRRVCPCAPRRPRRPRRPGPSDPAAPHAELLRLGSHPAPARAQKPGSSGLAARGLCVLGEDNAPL
How it was run: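 Cells plated and incubated 18 h; dye added, 1 h at 37 C; compounds in DMSO pinned in; signal read at 480/540 nm every second for 3 min. Each compound tested at 15 concentrations in triplicate.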

[4] = p53 small molecule agonists, cell-based qHTS assay with human liver microsomes (AID 1963577);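 note: p53 response element beta-lactamase reporter cells with liver microsomes plus NADPH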
How it was run: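 Steps: plate p53RE-bla cells, incubate 5 h at 37 C; add compound in DMSO; add microsomes (0.5 mg/mL final) and NADPH (0.5 mg/mL final); incubate 16 h at 37 C; add LiveBLAzer, 2 h RT; read fluorescence.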

[5] = p53 small molecule agonists, cell-based qHTS assay with rat liver microsomes (AID 1963578)
How it was run: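 Metabolic activation is supplied by rat liver microsomes with NADPH (each 0.5 mg/mL final). p53RE-bla cells incubate with compound 16 h at 37 C; reporter activity is measured by LiveBLAzer fluorescence.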

[6] = p53 small molecule agonists, cell-based qHTS assay with human liver microsomes: qHTS cell viability counter screen (AID 1963579); note: nearly all actives have a fitted effect of over 45% in size; note: potency is the fitted concentration of half-maximal effect
How it was run: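 After the 460/530 nm beta-lactamase read, CellTiter-Glo was added to the same wells and luminescence measured after 30 min at room temperature, giving viability of p53RE-bla cells treated 16 h with compounds plus microsomes and NADPH.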

[7] = p53 small molecule agonists, cell-based qHTS assay with rat liver microsomes: qHTS cell viability counter screen (AID 1963580); note: nearly all actives have a fitted effect of over 45% in size
How it was run: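 In HCT-116 cells carrying a p53 response element-bla reporter, compounds were metabolically activated in situ by rat liver microsomes with NADPH over 16 h. Cell ATP content then served as the cytotoxicity measure.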

[8] = p53 small molecule agonists, cell-based qHTS assay: qHTS cell viability counter screen (AID 1963581); note: nearly all actives have a fitted effect of over 45% in size; note: potency is the fitted concentration of half-maximal effect
How it was run: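 Cells: HCT-116 with p53 response element-driven beta-lactamase. Treatment: 16 h, 37 C, compounds in DMSO. Read: CellTiter-Glo luminescence after 30 min RT.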

[9] = cAMP Responsive Elements (CRE) small molecule agonists, cell-based qHTS assay (AID 1963590)
How it was run: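 Agonist mode qHTS in CRE-bla HEK 293T cells: compounds dosed from DMSO for 3 h at 37 C/5% CO2, followed by LiveBLAzer B/G FRET substrate for 2 h at room temperature.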

[10] = cAMP Responsive Elements (CRE) small molecule antagonists, cell-based qHTS assay (AID 1963591; active = well fitted inhibition curve with a large enough effect in the signal ratio in the repeat runs, not every such curve was filed as active; the % refers to the signal ratio)
How it was run: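 Antagonist mode: test compounds are co-incubated with the adenylyl cyclase activator NKH477 (0.25 uM final) on CRE-bla HEK293T cells for 3 h at 37 °C, followed by LiveBLAzer substrate loading.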

[11] = target: Beta-2 adrenergic receptor (Homo sapiens) (UniProt P07550); test: Adrenergic beta2 receptor (ADRB2) small molecule antagonists, cell-based qHTS assay (AID 1963592); note: series mostly up to about 92 µM; nearly all actives have a fitted effect of over 50% in size
Beta-2 adrenergic receptor (Homo sapiens), sequence (P07550 whole entry, looked up): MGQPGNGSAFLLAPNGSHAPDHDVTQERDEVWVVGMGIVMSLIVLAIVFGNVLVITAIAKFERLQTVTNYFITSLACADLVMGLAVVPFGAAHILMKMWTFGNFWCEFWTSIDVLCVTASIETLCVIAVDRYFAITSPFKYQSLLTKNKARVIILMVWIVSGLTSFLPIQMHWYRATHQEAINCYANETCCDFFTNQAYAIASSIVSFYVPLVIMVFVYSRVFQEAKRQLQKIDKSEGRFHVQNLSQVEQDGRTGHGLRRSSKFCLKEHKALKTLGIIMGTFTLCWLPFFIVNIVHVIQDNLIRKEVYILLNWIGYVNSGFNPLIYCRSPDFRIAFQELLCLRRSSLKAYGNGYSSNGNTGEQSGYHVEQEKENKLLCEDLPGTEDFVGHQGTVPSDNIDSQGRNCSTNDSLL
How it was run: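 Cells (CHO, stable ADRB2 overexpression) incubated 18-20hr at 37C; compounds added from DMSO; agonist mix (1nM isoproterenol, 100uM IBMX, 25uM Ro-20-1724) added; 0.5hr RT; d2-cAMP and anti-cAMP-cryptate added; 1hr RT; 665/615 nm read.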

[12] = target: Beta-2 adrenergic receptor (Homo sapiens) (UniProt P07550); test: Adrenergic beta2 receptor (ADRB2) small molecule agonists, cell-based qHTS assay (AID 1963593);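 note: CHO cells stably overexpressing human ADRB2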
How it was run: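 CHO cells stably over-expressing ADRB2 were plated overnight at 37C, then dosed with compounds plus a stimulation mix containing 100uM IBMX and 25uM Ro-20-1724 for 0.5hr at room temperature. cAMP was measured by HTRF competition, 1hr.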

[13] = target: D(2) dopamine receptor (Homo sapiens) (UniProt P14416); test: Dopamine D2 receptor (DRD2) small molecule agonists, cell-based qHTS assay (AID 1963594); note: nearly all actives have a fitted effect of over 35% in size
D(2) dopamine receptor (Homo sapiens), sequence (P14416 whole entry, looked up): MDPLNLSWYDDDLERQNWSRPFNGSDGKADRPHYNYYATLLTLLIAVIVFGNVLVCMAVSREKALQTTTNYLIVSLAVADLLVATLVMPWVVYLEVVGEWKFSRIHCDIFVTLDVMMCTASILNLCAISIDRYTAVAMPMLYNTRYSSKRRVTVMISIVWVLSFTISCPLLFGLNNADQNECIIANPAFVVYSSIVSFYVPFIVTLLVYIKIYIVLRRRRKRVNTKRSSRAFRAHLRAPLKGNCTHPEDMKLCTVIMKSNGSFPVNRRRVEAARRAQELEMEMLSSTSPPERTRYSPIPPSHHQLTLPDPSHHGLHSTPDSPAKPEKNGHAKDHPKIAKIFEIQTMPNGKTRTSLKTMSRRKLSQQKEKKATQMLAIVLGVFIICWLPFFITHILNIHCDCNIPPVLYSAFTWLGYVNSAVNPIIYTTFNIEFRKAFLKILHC
How it was run: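 HEK293 cells stably expressing DRD2 were cultured 24 h at 37 C, then given Ro20-1724 (0.1 mM final) and compounds for 10 min at room temperature. NKH477 (200nM) was then added for 30 min. cAMP was read by HTRF.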

[14] = target: D(2) dopamine receptor (Homo sapiens) (UniProt P14416); test: Dopamine D2 receptor (DRD2) small molecule antagonists, cell-based qHTS assay (AID 1963595; active = well fitted inhibition curve with a large enough effect in the signal ratio in the repeat runs, with a control signal flat; the % refers to the signal ratio; note: potency is the fitted concentration of half-maximal effect)
How it was run: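 Human DRD2 antagonist qHTS measuring cAMP by HTRF. The cells are exposed to compound for 10 min, then to NKH477 (200 nM) and quinpirole (12 nM) for 30 min at RT, with Ro20-1724 (0.1 mM) present throughout.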

[15] = G protein-coupled receptor (GPCR) small molecule agonists, calcium flux assay: HEK293 wild type cell line counter screen (AID 1920065)
How it was run: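 Counter-screen of the Tox21 10K library for non-specific calcium release: dye-loaded cells received compounds in DMSO and were monitored by kinetic fluorescence (480/540 nm, 3 min). Fifteen concentrations, run in triplicate.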

[16] = target: 5-hydroxytryptamine receptor 2A (Homo sapiens) (UniProt P28223); test: 5-hydroxytryptamine receptor 2A (HTR2A) small molecule antagonists, cell-based qHTS assay (AID 1963586); note: nearly all actives have a fitted effect of over 45% in size; note: potency is the fitted concentration of half-maximal effect
5-hydroxytryptamine receptor 2A (Homo sapiens), sequence (P28223 whole entry, looked up): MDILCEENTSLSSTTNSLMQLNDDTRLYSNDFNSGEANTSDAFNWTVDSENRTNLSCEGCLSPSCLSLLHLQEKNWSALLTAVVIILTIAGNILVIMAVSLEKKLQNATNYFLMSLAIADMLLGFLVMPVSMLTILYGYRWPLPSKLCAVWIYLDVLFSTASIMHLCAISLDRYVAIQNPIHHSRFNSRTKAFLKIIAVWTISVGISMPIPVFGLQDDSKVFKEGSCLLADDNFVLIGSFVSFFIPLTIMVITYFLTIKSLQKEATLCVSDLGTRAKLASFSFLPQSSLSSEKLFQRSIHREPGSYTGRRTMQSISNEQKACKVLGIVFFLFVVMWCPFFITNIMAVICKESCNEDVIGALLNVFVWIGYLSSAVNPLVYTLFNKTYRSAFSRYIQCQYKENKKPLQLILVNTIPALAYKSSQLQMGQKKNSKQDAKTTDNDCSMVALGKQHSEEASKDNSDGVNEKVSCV
How it was run: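 Antagonist-mode intracellular calcium assay: DOI (4 nM) added after 5 min compound pre-incubation at room temperature to dye-loaded HTR2A-CHO cells. Fluorescence followed for 3 min, sampled every second.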

[17] = target: 5-hydroxytryptamine receptor 2A (Homo sapiens) (UniProt P28223); test: 5-hydroxytryptamine receptor 2A (HTR2A) small molecule agonists, cell-based qHTS assay (AID 1963587); note: nearly all actives have a fitted effect of over 30% in size; note: potency is the fitted concentration of half-maximal effect
How it was run: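 HTR2A-CHO cells, plated 18 h at 37 C/5% CO2, dye-loaded 1 h at 37 C; compounds in DMSO added by pin tool (agonist mode). Intracellular calcium flux read as kinetic fluorescence on FDSS over 2 min at 1 s intervals.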

[18] = target: Muscarinic acetylcholine receptor M1 (Homo sapiens) (UniProt P11229); test: Cholinergic receptor muscarinic 1 (CHRM1) small molecule antagonists, cell-based qHTS assay (AID 1963588); note: nearly all actives have a fitted effect of over 40% in size; note: potency is the fitted concentration of half-maximal effect
Muscarinic acetylcholine receptor M1 (Homo sapiens), sequence (P11229 whole entry, looked up): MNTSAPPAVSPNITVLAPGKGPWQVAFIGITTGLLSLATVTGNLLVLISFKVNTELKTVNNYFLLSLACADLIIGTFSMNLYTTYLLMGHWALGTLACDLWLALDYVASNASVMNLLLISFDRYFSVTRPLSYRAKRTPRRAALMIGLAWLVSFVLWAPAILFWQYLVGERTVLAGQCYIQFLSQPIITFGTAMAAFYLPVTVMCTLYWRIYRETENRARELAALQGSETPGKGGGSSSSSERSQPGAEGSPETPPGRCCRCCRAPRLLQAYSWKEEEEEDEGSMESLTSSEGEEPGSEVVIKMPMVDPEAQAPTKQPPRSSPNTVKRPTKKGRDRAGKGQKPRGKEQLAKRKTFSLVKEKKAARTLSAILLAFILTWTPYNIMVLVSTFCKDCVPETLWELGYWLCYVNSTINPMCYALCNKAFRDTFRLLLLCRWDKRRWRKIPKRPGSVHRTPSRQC
How it was run: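 CHRM1-CHO calcium-flux assay, antagonist mode. Cells were seeded 18 h, dye-loaded 1 h at 37 C and given compound for 5 min at RT, then acetylcholine was added at 50nM. FDSS fluorescence was read 3 min; 15 concentrations, three runs.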

[19] = target: Muscarinic acetylcholine receptor M1 (Homo sapiens) (UniProt P11229); test: Cholinergic receptor muscarinic 1 (CHRM1) small molecule agonists, cell-based qHTS assay (AID 1963589); note: nearly all actives have a fitted effect of over 35% in size
How it was run: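 Agonist-mode qHTS in CHO cells stably carrying human muscarinic M1. Intracellular calcium is tracked by fluorescence every second after compound transfer; each compound runs at 15 concentrations in three independent runs.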

[20] = p53 small molecule agonists, cell-based qHTS assay (AID 1963582; active = well fitted activation curve with a large enough effect in the signal ratio in the repeat runs, not every such curve was filed as active; the % refers to the signal ratio)
How it was run: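 Quantitative HTS in p53RE-bla cells: after a 5 h settling period, compounds delivered in DMSO were left on cells for 16 h at 37 C, and reporter induction was measured as fluorescence following 2 h substrate loading.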

SMILES	Potency [1]	Potency [2]	Potency [3]	Potency [4]	Potency [5]	Potency [6]	Potency [7]	Potency [8]	Potency [9]	Potency [10]	Potency [11]	Potency [12]	Potency [13]	Potency [14]	Potency [15]	Potency [16]	Potency [17]	Potency [18]	Potency [19]	Potency [20]
C[C@]12CC[C@@H]3c4ccc(O)cc4CC[C@H]3[C@@H]1CC[C@H]2O	inactive	inactive	inactive	inactive	inactive	inactive	inactive	inactive	inactive	inactive	inactive	inactive	inactive	inactive	–	–	–	–	–	–
Nc1cc(Cl)c(-c2cc(Cl)c(N)cc2Cl)cc1Cl	27.3 µM (active) and 48.6 µM (active)	inactive	inactive	inactive	inactive	51.3 µM (active)	–	32.4 µM (active)	–	–	inactive	–	inactive	inactive	inactive	5.29 µM (active)	inactive	inactive	inactive	–
NC1CCCCC1	inactive	inactive	inactive	–	–	inactive	inactive	inactive	inactive	inactive	inactive	inactive	inactive	inactive	inactive	inactive	1.96 µM (active) and inactive	inactive and 4.7 nM (active)	inactive	–
O=C(O)c1cccc(C(=O)O)c1	inactive	–	inactive	–	–	inactive	inactive	inactive	–	inactive	inactive	inactive	inactive	–	–	inactive	inactive	inactive	inactive	–
ClC1=C(Cl)C(Cl)(Cl)C(Cl)=C1Cl	inactive	inactive	inactive	inactive	inactive	inactive	–	inactive	inactive	–	inactive	inactive	–	inactive	inactive	inactive	inactive	inactive	inactive	inactive
CCC(O)OC(O)CC (stereo unspecified)	inactive	inactive	inactive	inactive	–	inactive	inactive	inactive	inactive	inactive	inactive	inactive	inactive	–	inactive	inactive	inactive	inactive	inactive	inactive
C/C=C/C=C/C(=O)O	inactive	inactive	inactive	–	–	inactive	inactive	inactive	inactive	inactive	inactive	–	inactive	inactive	–	–	inactive	inactive	inactive	–
C=CC(=O)OCCCCCCCC(C)C	inactive	inactive	inactive	inactive	inactive	inactive	inactive	inactive	inactive	inactive	inactive	inactive	inactive	inactive	inactive	inactive	inactive	inactive	inactive	–
COc1cc(NC(=O)CC(C)=O)c(OC)cc1Cl	inactive	inactive	inactive	inactive	–	inactive	inactive	–	–	–	inactive	–	inactive	inactive	–	inactive	inactive	inactive	inactive	inactive
CNC[C@H](O)c1cccc(O)c1	inactive	inactive	inactive	inactive	inactive	inactive	–	inactive	–	inactive	inactive	–	inactive	61.1 µM (active) and 29.8 µM (active)	inactive	inactive	inactive	inactive	inactive	inactive
c1cnc2c(c1)ccc1cccnc12	3.89 µM (active) and 6.11 µM (active) and 7.7 µM (active)	–	inactive	inactive	inactive	36.7 µM (active)	–	inactive	inactive	–	inactive	inactive	–	inactive	inactive	inactive	inactive	inactive	–	–
Cc1nnc(NS(=O)(=O)c2ccc(N)cc2)s1	inactive	inactive	inactive	inactive	inactive	inactive	inactive	inactive	inactive	inactive	inactive	inactive	inactive	inactive	–	–	–	–	–	–
Cc1ccc(S(=O)(=O)O)cc1	inactive	inactive	–	–	–	inactive	–	inactive	inactive	inactive	inactive	inactive	inactive	inactive	inactive	inactive	inactive	inactive	inactive	–
